# In paper PMC7862700, “An all-to-all approach to the identification of sequence-specific readers for epigenetic DNA modifications on cytosine”:
# Columns and labels:
# Assay in all cases: DAPPL (digital affinity profiling via proximity ligation, sequencing); 10 mM Tris-HCl pH 7.5, 50 mM NaCl, 1 mM DTT, 4% glycerol, room temperature, 30 min; GST-TFs on glutathione beads, 16-mer random dsDNA library, 0.1% formaldehyde crosslink after washing; high values mean tight binding
# FEV = molecular target: T1, FEV (Homo sapiens, UniProt Q99581 1-238); settings: protein: recombinant; tags: N-terminal GST; dsDNA, one strand shown
# T1 sequence: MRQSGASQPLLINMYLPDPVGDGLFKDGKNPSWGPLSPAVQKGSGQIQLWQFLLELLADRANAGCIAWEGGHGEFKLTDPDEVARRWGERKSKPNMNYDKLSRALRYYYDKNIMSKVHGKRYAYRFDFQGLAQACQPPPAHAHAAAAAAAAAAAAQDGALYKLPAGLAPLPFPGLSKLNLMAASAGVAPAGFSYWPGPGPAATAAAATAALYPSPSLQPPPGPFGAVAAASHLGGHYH
# How it was run: (§1)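 Sequencing on an Illumina NextSeq500 followed washing, crosslinking with 0.1% formaldehyde, proximity ligation (BsaI/T4 ligase, 1 h, 37 °C) and PCR amplification of pools that had been incubated for 30 min at room temperature with 200 nmole of a random double-stranded 16-mer DNA library in Tris/NaCl/DTT/glycerol buffer. Each pool held DNA-barcoded human transcription factors, expressed in yeast as GST fusions and captured on glutathione beads, plus a tag-only sample. Binding signal is a hexamer's read frequency for a factor divided by its frequency in the tag-only sample.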
# ETV5 = ETV5 (Homo sapiens, UniProt P41161 1-510); settings: protein: recombinant; tags: N-terminal GST; dsDNA, one strand shown
# How it was run: as §1
# HSF1 = HSF1 (Homo sapiens, UniProt Q00613 1-529); settings: protein: recombinant; tags: N-terminal GST; chain copies: 3; dsDNA, one strand shown
# How it was run: as §1
# SPIC = molecular target: T2, SPIC (Homo sapiens, UniProt Q8N5J4 1-248); settings: protein: recombinant; tags: N-terminal GST; dsDNA, one strand shown
# T2 sequence: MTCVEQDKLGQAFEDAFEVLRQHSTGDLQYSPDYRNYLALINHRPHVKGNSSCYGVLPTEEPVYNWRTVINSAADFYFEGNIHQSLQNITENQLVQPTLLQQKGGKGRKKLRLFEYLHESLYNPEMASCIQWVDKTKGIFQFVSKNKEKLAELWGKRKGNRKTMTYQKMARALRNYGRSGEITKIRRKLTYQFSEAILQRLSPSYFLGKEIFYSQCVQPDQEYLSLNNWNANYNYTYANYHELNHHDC
# How it was run: as §1
# ELF4 = ELF4 (Homo sapiens, UniProt Q99607 1-663); settings: protein: recombinant; tags: N-terminal GST; dsDNA, one strand shown
# How it was run: as §1
# ELK4 = molecular target: T3, ELK4 (Homo sapiens, UniProt P28324-2 1-405); settings: protein: recombinant; tags: N-terminal GST; dsDNA, one strand shown
# T3 sequence: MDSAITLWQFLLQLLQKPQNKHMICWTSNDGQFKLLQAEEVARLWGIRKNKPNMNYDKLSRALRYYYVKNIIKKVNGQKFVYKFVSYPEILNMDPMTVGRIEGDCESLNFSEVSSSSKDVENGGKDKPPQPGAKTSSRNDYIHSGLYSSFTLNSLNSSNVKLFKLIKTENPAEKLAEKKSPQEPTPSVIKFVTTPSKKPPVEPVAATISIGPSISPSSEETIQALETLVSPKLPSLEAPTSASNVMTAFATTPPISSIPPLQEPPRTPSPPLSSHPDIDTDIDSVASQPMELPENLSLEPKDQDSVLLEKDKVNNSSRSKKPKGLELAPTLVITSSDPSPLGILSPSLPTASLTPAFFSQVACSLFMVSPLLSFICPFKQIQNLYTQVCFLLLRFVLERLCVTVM
# How it was run: as §1
# ETV2 = molecular target: T4, ETV2 (Homo sapiens, UniProt O00321 1-342); settings: protein: recombinant; tags: N-terminal GST; dsDNA, one strand shown
# T4 sequence: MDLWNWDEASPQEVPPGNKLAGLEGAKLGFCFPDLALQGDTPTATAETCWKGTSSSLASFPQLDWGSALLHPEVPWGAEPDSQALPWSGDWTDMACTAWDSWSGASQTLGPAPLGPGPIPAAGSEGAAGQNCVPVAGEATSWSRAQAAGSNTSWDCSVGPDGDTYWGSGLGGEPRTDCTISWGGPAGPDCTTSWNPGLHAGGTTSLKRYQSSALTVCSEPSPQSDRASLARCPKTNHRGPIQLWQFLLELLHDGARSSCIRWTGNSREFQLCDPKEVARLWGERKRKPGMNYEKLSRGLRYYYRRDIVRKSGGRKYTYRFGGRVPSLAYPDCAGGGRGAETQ
# How it was run: as §1
# ELF3 = molecular target: T5, ELF3 (Homo sapiens, UniProt P78545 1-371); settings: protein: recombinant; tags: N-terminal GST; dsDNA, one strand shown
# T5 sequence: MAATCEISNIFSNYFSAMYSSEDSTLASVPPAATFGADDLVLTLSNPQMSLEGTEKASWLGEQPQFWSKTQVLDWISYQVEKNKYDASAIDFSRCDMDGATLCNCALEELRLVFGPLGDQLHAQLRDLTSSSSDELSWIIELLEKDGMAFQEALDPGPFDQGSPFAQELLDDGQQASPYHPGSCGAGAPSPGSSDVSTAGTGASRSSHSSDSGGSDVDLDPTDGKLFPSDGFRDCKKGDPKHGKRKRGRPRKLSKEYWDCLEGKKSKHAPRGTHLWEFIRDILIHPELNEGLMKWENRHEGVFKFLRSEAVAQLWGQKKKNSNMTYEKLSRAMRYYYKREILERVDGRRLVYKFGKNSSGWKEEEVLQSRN
# How it was run: as §1
# CRX = CRX (Homo sapiens, UniProt O43186 1-299); settings: protein: recombinant; tags: N-terminal GST; dsDNA, one strand shown
# How it was run: as §1
# ETV1 = ETV1 (Homo sapiens, UniProt P50549 1-477); settings: protein: recombinant; tags: N-terminal GST; dsDNA, one strand shown
# How it was run: as §1
# Chain of HSF1 (Q00613 whole entry): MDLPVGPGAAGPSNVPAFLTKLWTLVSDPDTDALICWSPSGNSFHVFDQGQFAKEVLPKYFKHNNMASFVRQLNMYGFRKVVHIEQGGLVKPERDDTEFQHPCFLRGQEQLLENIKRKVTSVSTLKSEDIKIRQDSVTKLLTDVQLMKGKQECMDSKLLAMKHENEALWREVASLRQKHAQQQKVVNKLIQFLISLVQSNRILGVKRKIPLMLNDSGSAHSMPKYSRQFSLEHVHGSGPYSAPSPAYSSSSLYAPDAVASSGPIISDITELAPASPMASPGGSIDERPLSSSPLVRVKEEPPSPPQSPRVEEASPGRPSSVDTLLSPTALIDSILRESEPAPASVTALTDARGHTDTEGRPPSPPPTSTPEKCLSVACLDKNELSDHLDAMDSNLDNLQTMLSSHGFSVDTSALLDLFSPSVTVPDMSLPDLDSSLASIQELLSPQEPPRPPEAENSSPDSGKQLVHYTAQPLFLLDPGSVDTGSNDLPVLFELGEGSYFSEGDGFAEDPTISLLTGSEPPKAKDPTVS
# Chain of CRX (O43186 whole entry): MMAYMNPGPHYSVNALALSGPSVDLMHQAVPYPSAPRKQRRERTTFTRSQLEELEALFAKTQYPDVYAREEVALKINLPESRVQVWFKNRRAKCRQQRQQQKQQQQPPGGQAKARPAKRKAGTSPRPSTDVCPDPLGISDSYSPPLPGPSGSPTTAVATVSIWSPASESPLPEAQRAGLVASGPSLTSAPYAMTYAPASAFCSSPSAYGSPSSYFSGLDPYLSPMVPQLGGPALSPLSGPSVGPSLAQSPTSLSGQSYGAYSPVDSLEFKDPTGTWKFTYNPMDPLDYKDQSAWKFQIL
# Chain of ETV5 (P41161 whole entry): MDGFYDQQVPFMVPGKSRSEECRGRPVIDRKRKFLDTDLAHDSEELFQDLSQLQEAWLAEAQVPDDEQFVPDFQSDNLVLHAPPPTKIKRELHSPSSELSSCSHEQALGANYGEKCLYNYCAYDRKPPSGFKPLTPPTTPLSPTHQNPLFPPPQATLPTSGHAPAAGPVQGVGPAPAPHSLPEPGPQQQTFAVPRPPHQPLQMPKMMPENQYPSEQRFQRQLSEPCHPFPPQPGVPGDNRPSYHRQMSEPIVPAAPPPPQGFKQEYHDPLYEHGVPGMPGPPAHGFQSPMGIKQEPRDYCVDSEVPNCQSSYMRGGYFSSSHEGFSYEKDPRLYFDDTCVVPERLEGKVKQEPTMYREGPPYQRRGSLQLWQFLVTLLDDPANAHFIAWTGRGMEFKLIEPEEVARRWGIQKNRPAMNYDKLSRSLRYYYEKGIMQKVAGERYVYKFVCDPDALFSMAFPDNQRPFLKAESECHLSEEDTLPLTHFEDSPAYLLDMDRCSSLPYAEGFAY
# Chain of ELF4 (Q99607 whole entry): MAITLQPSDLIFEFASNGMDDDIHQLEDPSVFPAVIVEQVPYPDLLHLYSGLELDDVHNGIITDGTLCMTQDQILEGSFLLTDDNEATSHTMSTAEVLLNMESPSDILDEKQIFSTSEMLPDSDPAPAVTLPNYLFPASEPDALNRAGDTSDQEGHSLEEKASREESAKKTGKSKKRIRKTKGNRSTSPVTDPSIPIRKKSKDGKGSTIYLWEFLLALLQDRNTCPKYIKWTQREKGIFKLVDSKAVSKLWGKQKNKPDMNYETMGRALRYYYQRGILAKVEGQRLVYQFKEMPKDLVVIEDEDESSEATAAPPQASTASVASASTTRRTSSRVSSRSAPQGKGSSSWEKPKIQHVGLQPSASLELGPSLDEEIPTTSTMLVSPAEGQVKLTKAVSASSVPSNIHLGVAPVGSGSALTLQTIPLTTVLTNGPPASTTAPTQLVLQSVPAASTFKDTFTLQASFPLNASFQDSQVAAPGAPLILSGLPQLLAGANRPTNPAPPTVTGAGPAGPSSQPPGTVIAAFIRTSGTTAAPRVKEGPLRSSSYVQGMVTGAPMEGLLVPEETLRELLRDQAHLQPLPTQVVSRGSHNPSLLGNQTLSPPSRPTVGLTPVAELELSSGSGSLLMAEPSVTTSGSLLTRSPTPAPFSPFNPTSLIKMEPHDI
# Chain of ETV1 (P50549 whole entry): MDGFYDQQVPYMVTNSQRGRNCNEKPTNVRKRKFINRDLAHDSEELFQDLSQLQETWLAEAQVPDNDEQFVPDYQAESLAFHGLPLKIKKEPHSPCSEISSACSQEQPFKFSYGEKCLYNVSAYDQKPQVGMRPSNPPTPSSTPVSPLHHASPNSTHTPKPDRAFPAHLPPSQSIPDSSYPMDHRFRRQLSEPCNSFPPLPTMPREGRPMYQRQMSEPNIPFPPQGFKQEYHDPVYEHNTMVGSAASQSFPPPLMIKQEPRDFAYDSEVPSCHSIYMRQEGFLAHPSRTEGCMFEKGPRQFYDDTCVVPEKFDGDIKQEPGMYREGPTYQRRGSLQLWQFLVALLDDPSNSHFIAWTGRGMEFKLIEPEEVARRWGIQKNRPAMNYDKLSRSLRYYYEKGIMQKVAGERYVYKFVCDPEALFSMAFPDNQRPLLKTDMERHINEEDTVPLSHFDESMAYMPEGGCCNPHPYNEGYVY
sequence,measurement,setting,value
TCGCCT,binding signal,FEV,"1.28 fold enrichment (6-mer frequency, TF over GST control)"
same,binding signal,ETV5,"1.3 fold enrichment (6-mer frequency, TF over GST control)"
same,binding signal,HSF1,"1.3 fold enrichment (6-mer frequency, TF over GST control)"
same,binding signal,SPIC,"1.22 fold enrichment (6-mer frequency, TF over GST control)"
same,binding signal,ELF4,"1.27 fold enrichment (6-mer frequency, TF over GST control)"
same,binding signal,ELK4,"1.5 fold enrichment (6-mer frequency, TF over GST control)"
same,binding signal,ETV2,"1.3 fold enrichment (6-mer frequency, TF over GST control)"
same,binding signal,ELF3,"1.31 fold enrichment (6-mer frequency, TF over GST control)"
same,binding signal,CRX,"1.32 fold enrichment (6-mer frequency, TF over GST control)"
same,binding signal,ETV1,"1.41 fold enrichment (6-mer frequency, TF over GST control)"
